Screening data (PubChem BioAssay)
CCHFV vOTU inh = CCHFV vOTU protease inhibitors, primary screen, biochemical, Pep-AMC substrate, fluorescence | Crimean-Congo hemorrhagic fever virus L polyprotein viral ovarian tumor (vOTU) protease … | inhibition, % at 11.5 µM | hit rate 0.55% among 370,000 | AID 651958, 2012; also: 0% = vehicle wells with enzyme and 100% = no enzyme wells
GDH-TPI counter-1 = GDH-TPI coupling enzyme inhibitors, primary screen, artefact control for M. tuberculosis FBA inhibitor project, biochemical, absorbance, full deck; hit rate 1.2% among 360,000; GDH-TPI coupled enzyme counterscreen, NADH absorbance; inhibition, % at 4.8 µM;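 also: 0% = DMSO wells and 100% = wells lacking the enzyme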
Mtb FBA inh = Mtb FBA enzyme inhibitors, primary screen, biochemical, fluorescence, strain H37Rv | Fructose-bisphosphate aldolase (Mycobacterium tuberculosis (strain ATCC 25618 / H37Rv)), … | purified M. tuberculosis FBA, fluorescence read-out | inhibition, % at 1 µM | hit rate 2.3% among 360,000 | AID 588726, 2011; in the data active = inhibition above about 27%;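 also: 0% = vehicle and 100% = reference inhibitor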
MazF activator = activators of E. coli MazEF toxin-antitoxin RNase, primary screen, biochemical, fluorescence, uHTS; Endoribonuclease toxin MazF (Escherichia coli (strain K12)), P0AE70; FAM/BHQ RNA-DNA oligo cleavage fluorescence, 5 h; hit rate 0.32% among 350,000; AID 504720, 2011; activation, % at 20 µM; in the data active = activation above about 50%
Target sequence (P0AE70 whole entry, looked up): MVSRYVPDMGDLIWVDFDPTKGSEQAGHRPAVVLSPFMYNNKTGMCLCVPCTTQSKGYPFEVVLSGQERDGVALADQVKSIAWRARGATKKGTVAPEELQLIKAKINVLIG
Mtb bLac sens = beta-lactam sensitization of Mtb H37Rv, H37Rv | M. tuberculosis H37Rv growth with meropenem, percent inhibition | inhibition, % at 25 µM | hit rate 0.27% among 330,000; call rule not given here;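 also: growth measured after seven days incubation then overnight dye step; 0% = bacteria only wells and 100% = bacteria with antibiotic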
Mtb FBA confirm = M. tuberculosis aldolase blockers, biochemical, fluorescence, strain H37Rv, confirmation; shares compounds with Mtb FBA inh; purified M. tuberculosis FBA, fluorescence read-out; inhibition, % at 1 µM; hit rate 78% among 5,600; AID 651616, 2012; in the data active = inhibition above about 27%;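 also: 0% = vehicle wells and 100% = reference inhibitor wells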
GDH-TPI counter-2 = GDH-TPI coupling enzyme inhibitors, artefact control for M. tuberculosis FBA inhibitor project, biochemical, fluorescence, high throughput; GDH-TPI coupled enzyme counterscreen; shares compounds with Mtb FBA inh; inhibition, % at 1 µM; hit rate 81% among 5,600; in the data active = inhibition above about 10%
Active calls of the source: *; ? = inconclusive; . = not tested or not shown; + = active, no number. Shown are actives, neighbours in structure and some others; about 4% of the full set was active somewhere. Rule as the data show it, unless noted: active = inhibition above about 30%; inactive = the rest.

SMILES	CCHFV vOTU inh	GDH-TPI counter-1	Mtb FBA inh	MazF activator	Mtb bLac sens	Mtb FBA confirm	GDH-TPI counter-2
CCCc1cc(=O)oc2cc(OC(C)C(=O)NCCCn3ccnc3)ccc12 (stereo not given)	5	1	12	5	-3	.	.
N#CC(C#N)=C1NC(N)=C(C#N)C(c2ccccc2)=C1C#N	12	33*	71*	.	-3	86*	74*
CCOc1ccc(-c2nc(C#N)c(N3CCN(C)CC3)o2)cc1	-24	33*	69*	0	6	+	+
COC1(OC)N=C(N)C2(C#N)C(c3ccccc3)NC(C)=CC12C#N (stereo not given)	-35	-2	62*	-4	0	+	+
CCN1CC2(COC(=O)c3ccccc3N)CCC(OC)C34C5CC6C(OC)CC(O)(C5C6OC)C(O)(C(OC)C23)C14 (stereo not given)	.	2	36*	16	-4	-3	-6
Cc1c(Cc2ccccc2)c(=O)oc2cc(OCC(=O)NC(Cc3ccc(Cl)cc3)C(=O)O)ccc12 (stereo not given)	-15	13	92*	-3	1	170*	151*
COc1ccc(C(=O)NCc2ccc3c(c2)cc(C)n3C)cc1	6	13	1	5	7	.	.
COc1cccc(/C=N/Nc2nccnc2Cl)c1O	9	8	-5	-8	.	.	.
CCN(CC)c1ccc(NC(=O)CSc2nnc(SCc3ccc(Cl)cc3)s2)cc1	2	.	.	.	.	.	.
CNc1nc2c(C)cccn2c(=O)c1C=NCc1ccccc1	0	12	8	12	?	.	.
Cc1c(OC(C)C(=O)NCCCN2CCOCC2)ccc2c3c(c(=O)oc12)CCCC3 (stereo not given)	-13	0	27*	-19	3	48*	38*
CCOCCCNC(=O)c1ccc2c(c1)ncn2C1CCCC1	10	5	6	-6	3	.	.
COc1ccc2ccccc2c1CN1CCN(c2ncc(Cc3ccccc3)cn2)CC1	13	.	.	.	.	.	.
COc1ccc2oc(C(=O)NCCN3CCOCC3)c(C)c2c1OC	-28	11	102*	-7	-23	+	186*
Cc1c(OCC(=O)NCc2ccccn2)ccc2c3c(c(=O)oc12)CCCC3	7	7	2	5	99	.	.
Nc1ccc(-c2nc3cc(N)ccc3o2)cc1	-49	34*	37*	10	4	81*	51*
CC1(C(=O)NCc2cccc(Cl)c2)Cc2c(-c3ccc4c(c3)OCO4)ccnc2O1 (stereo not given)	15	10	30*	.	.	19	21*
Fc1ccc(-c2nc(-c3cccs3)[nH]c2-c2ccc(F)cc2)cc1	6	1	50*	8	-5	+	+
COc1ccc2c(c1)c(C(=O)N/N=C/c1ccc(Br)cc1)c(C)n2C	7	22	-3	0	0	.	.
CCOC(=O)c1nn(-c2ccc(OCC)cc2)c2nc(CC(C)C)c(C#N)c(=O)n12	4	-1	104*	-4	-7	-7	-6
Nc1nnnn1/N=C/c1ccc(O)cc1	10	15	7	3	8	.	.
O=c1[nH]c2ccccc2cc1-c1noc(-c2cccnc2)n1	6	15	20	1	1	.	.
Cc1ccc(CN(Cc2ccccc2)C(=S)NCC(=O)NCc2cccnc2)o1	0	1	-4	-13	-5	.	.
COc1ccc2cc3cc(C(=O)NCCc4ccc(OC)c(OC)c4)oc3nc2c1	-20	45*	31*	-1	21	54*	46*
Nc1nc2n(n1)C(c1cccs1)CC(c1ccccc1)N2 (stereo not given)	-16	16	69*	9	-4	101*	81*
